Experimental data from PubChem BioAssay AID1259313 (Sanford-Burnham Center for Chemical Genomics, 2017).
The whole screen tested about 340,000 compounds, of which about 8,500 (2.5%) were called active.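 The calls were made as follows: active = melting temperature shift of at least 10% of the positive control shift, at one fixed dose; inactive = the rest.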 This excerpt belongs to a sample that is enriched for actives.

system: Glutamate receptor ionotropic, NMDA 3A (GRIN3A) ligand-binding domain; assay: binders of NR3A ligand-binding domain, primary screen, biophysical, differential scanning fluorimetry, uHTS (AID 1259313); settings: NR3A LBD differential scanning fluorimetry, at 25 µM, active compounds read high, 0% = protein alone, 100% = glycine-bound protein

**Q.** For `COc1ccc(S(=O)(=O)N2CCN(c3ncnc4c(-c5ccccc5)nsc34)CC2)cc1`, which Tm shift relative to glycine control is on record?
**A.** -1.19% (inactive)

**Q.** For `COc1ccc(OC)c(-c2csc(NC(=O)C3=NNC(=O)CC3)n2)c1`, which Tm shift relative to glycine control is on record?
**A.** -2.68% (inactive)

**Q.** How did the Tm shift relative to glycine control turn out when `O=C(NCC(O)c1ccc([N+](=O)[O-])cc1)C1CCCCC1` (centres undefined) was run?
**A.** -0.64% (inactive)

**Q.** For `Cc1ccc(C(=O)OCC(=O)Nc2ccc(Cl)cn2)cc1S(=O)(=O)N1CCOCC1`, which Tm shift relative to glycine control is on record?
**A.** 3.32% (inactive)

**Q.** With `CCCOP(=O)(c1ccc(N(C)C)cc1)C(O)c1cc(OC)c(OC)c(OC)c1` (centres undefined) as the molecule, how does the Tm shift relative to glycine control read?
**A.** 3.76% (inactive)

**Q.** For `O=C(Nc1ccnn1C1CCN(C/C=C/c2ccc(F)cc2)CC1)C1CCCC1`, which Tm shift relative to glycine control is on record?
**A.** -2.33% (inactive)

**Q.** With `CCN1CCN(c2nc(Nc3cccc(F)c3)nc(N)c2[N+](=O)[O-])CC1` as the molecule, how does the Tm shift relative to glycine control read?
**A.** 0.95% (inactive)

**Q.** How did the Tm shift relative to glycine control turn out when `O=C(NCC1COc2ccccc2O1)C1(c2ccccc2)CCCC1` (centres undefined) was run?
**A.** -1.37% (inactive)

**Q.** For `COC(=O)CNS(=O)(=O)c1ccc(Cc2ccc(S(=O)(=O)NCC(=O)OC)cc2)cc1`, which Tm shift relative to glycine control is on record?
**A.** 1.25% (inactive)

**Q.** How did the Tm shift relative to glycine control turn out when `COC(=O)CNC(c1ccccc1Cl)c1cc(Br)ccc1NC(=O)CCN1CCOCC1` (centres undefined) was run?
**A.** -6.58% (inactive)

**Q.** How did the Tm shift relative to glycine control turn out when `O=C(CCN1CCCCC1)N=Nc1c(O)[nH]c2ccccc12` was run?
**A.** -1% (inactive)

**Q.** Which Tm shift relative to glycine control does the source give for `CCOc1cccc2cc(C(=O)OCC(=O)Nc3c(C)cccc3CC)c(=O)oc12` here?
**A.** -0.27% (inactive)

**Q.** For `C/C(Cl)=C\Cn1c(Nc2cccc(C)c2)nc2c1c(=O)n(C)c(=O)n2C`, which Tm shift relative to glycine control is on record?
**A.** 18.4% (active)

**Q.** Which Tm shift relative to glycine control does the source give for `CCS(=O)(=O)c1ccc(O)c(NC(=O)COc2ccc(Cl)cc2)c1` here?
**A.** 1.4% (inactive)

**Q.** Which Tm shift relative to glycine control does the source give for `COc1cccc(CN(C)CC(O)COC(c2ccccc2)c2ccccc2C)c1` (centres undefined) here?
**A.** -2.39% (inactive)

**Q.** For `COc1cc2[nH]c(=S)n(Cc3ccc(C)o3)c(=O)c2cc1OC`, which Tm shift relative to glycine control is on record?
**A.** 13.2% (active)

**Q.** With `O=C(Nc1ccc(CSc2ccccc2)cc1)c1ccc(CN2CCOCC2)cc1` as the molecule, how does the Tm shift relative to glycine control read?
**A.** -2.35% (inactive)

**Q.** How did the Tm shift relative to glycine control turn out when `COc1ccc(C(=O)Nc2ccc(S(=O)(=O)NC(C)C)cc2)cc1` was run?
**A.** 14% (active)

**Q.** For `COc1ccc(NC(=O)COC(=O)c2ccc(NS(=O)(=O)/C=C/c3ccccc3)cc2)cc1`, which Tm shift relative to glycine control is on record?
**A.** 20.6% (active)

**Q.** With `COc1cc(C(=O)N2C(=O)c3cccc(N)c3C2=O)cc(OC)c1OC` as the molecule, how does the Tm shift relative to glycine control read?
**A.** -1.08% (inactive)

**Q.** For `COc1cc(NC(=O)c2ccccc2NS(=O)(=O)c2ccc(Cl)s2)cc(OC)c1`, which Tm shift relative to glycine control is on record?
**A.** 21.3% (active)

**Q.** For `COc1cc(CN(C)Cc2nc3cc(C(F)(F)F)ccc3c(=O)[nH]2)ccc1OC(F)F`, which Tm shift relative to glycine control is on record?
**A.** 0.52% (inactive)

**Q.** How did the Tm shift relative to glycine control turn out when `CCOC(=O)CN(C)S(=O)(=O)c1ccc(-c2cc(C(=O)OC)sc2C(F)(F)F)cc1` was run?
**A.** -0.21% (inactive)

**Q.** For `COc1cccc(CC2(CO)CCCN(CC3=Cc4cc(OC)ccc4OC3)C2)c1` (centres undefined), which Tm shift relative to glycine control is on record?
**A.** -4.46% (inactive)

**Q.** `CC1(C)O[C@@H]2CC3C4C[C@H](F)C5=CC(=O)C=CC5(C)C4C(O)CC3(C)[C@]2(C(=O)CO)O1` (some centres undefined) was tested. Which Tm shift relative to glycine control did it give?
**A.** -0.79% (inactive)

**Q.** Which Tm shift relative to glycine control does the source give for `CCOC(=O)c1cc(=O)c2ccc(OCc3ccccc3)cc2o1` here?
**A.** 2.08% (inactive)

**Q.** How did the Tm shift relative to glycine control turn out when `CCCN(C(=O)CSc1nnc(N)s1)c1c(N)n(Cc2ccccc2)c(=O)[nH]c1=O` was run?
**A.** 5.76% (inactive)

**Q.** Which Tm shift relative to glycine control does the source give for `O=C(Nc1ccc2c(c1)CCC2)c1ccc(Br)s1` here?
**A.** 14.5% (active)

**Q.** How did the Tm shift relative to glycine control turn out when `CNc1ccc(SC#N)cc1` was run?
**A.** -0.62% (inactive)

**Q.** With `O=C(NCc1ccccn1)Nc1ccc(Cl)cc1` as the molecule, how does the Tm shift relative to glycine control read?
**A.** -1.47% (inactive)

**Q.** For `O=C1CC(c2cccc(Cl)c2)CC(O)=C1C=Nc1ccccc1` (centres undefined), which Tm shift relative to glycine control is on record?
**A.** -0.75% (inactive)

**Q.** With `O=C(Nn1cc(C(=O)N2CCN(c3ccccc3F)CC2)c2ccccc2c1=O)c1cnccn1` as the molecule, how does the Tm shift relative to glycine control read?
**A.** -1.41% (inactive)

**Q.** `O=C(O)C(c1ccccc1)N1C(=O)/C(=C\c2ccc(-c3cccc(Cl)c3)o2)SC1=S` (centres undefined) was tested. Which Tm shift relative to glycine control did it give?
**A.** 27.7% (active)

**Q.** With `C=C1c2cccc(OC)c2O[C@H](C(=O)OCC)[C@@H]1CCCCCC` as the molecule, how does the Tm shift relative to glycine control read?
**A.** 19.5% (active)

**Q.** For `CSc1ccccc1-c1nnc(-c2ccc(Cl)cc2)o1`, which Tm shift relative to glycine control is on record?
**A.** 0.54% (inactive)

**Q.** For `O=C(c1ccc(OC2CCN(Cc3ccccn3)CC2)cc1)N1CCCCCC1`, which Tm shift relative to glycine control is on record?
**A.** 0.85% (inactive)

**Q.** With `CC(C)C(=O)NCc1cc(-c2ccc(Cl)cc2)no1` as the molecule, how does the Tm shift relative to glycine control read?
**A.** 0.32% (inactive)

**Q.** Which Tm shift relative to glycine control does the source give for `CCC(C)(C)NC(=O)C(c1cccc(OC)c1OC)N(CC(C)C)C(=O)CCC(=O)Nc1cc(C)on1` (centres undefined) here?
**A.** -1.85% (inactive)

**Q.** With `Cc1ccc(N2C(=O)S/C(=C/c3cn(C)c4ccccc34)C2=O)cc1` as the molecule, how does the Tm shift relative to glycine control read?
**A.** 1.52% (inactive)

**Q.** With `COc1ccc(C(CNC(=O)c2cccnc2SC)N2CCOCC2)cc1` (centres undefined) as the molecule, how does the Tm shift relative to glycine control read?
**A.** -0.34% (inactive)

**Q.** How did the Tm shift relative to glycine control turn out when `C=C(C)CNC(=S)/N=c1\scc(C)n1CC` was run?
**A.** 0.78% (inactive)

**Q.** `COc1ccccc1N(CC(=O)Nc1c(C)n(C)n(-c2ccccc2)c1=O)S(=O)(=O)c1ccccc1` was tested. Which Tm shift relative to glycine control did it give?
**A.** -1.61% (inactive)

**Q.** With `COc1ccc2oc(-c3cccc(NC(=O)CSc4ccc(Cl)cc4)c3)nc2c1` as the molecule, how does the Tm shift relative to glycine control read?
**A.** 13.7% (active)

**Q.** For `Cc1cccc(NC(=O)C2CCN(C(=O)NC3CCCCC3)CC2)c1`, which Tm shift relative to glycine control is on record?
**A.** -0.18% (inactive)

**Q.** With `CCC(=C/c1sc2ccc3ccccc3c2[n+]1C)/C=C1\Sc2ccc3ccccc3c2N1C` as the molecule, how does the Tm shift relative to glycine control read?
**A.** 3.14% (inactive)

**Q.** Which Tm shift relative to glycine control does the source give for `CC1(C)Cc2c(sc(NC(=O)C(=O)N3CCOCC3)c2C#N)CO1` here?
**A.** 2.25% (inactive)

**Q.** Which Tm shift relative to glycine control does the source give for `CC1CCN(C(=O)CN(c2ccc(Oc3ccccc3)cc2)S(C)(=O)=O)CC1` here?
**A.** 0.83% (inactive)

**Q.** Which Tm shift relative to glycine control does the source give for `C=CCNC(=O)c1ccccc1NC(=O)c1ccc(Cl)c(S(=O)(=O)Nc2cccc(C)c2C)c1` here?
**A.** 16% (active)

**Q.** `O=C1NC(Nc2nc3ccccc3s2)(C(F)(F)F)C(=O)N1C1CCCCC1` (centres undefined) was tested. Which Tm shift relative to glycine control did it give?
**A.** 13.7% (active)

**Q.** For `CC(=O)c1cccc(NC(=O)C2CCCN2S(=O)(=O)c2cccc3nsnc23)c1` (centres undefined), which Tm shift relative to glycine control is on record?
**A.** 1.52% (inactive)

**Q.** For `COC(=O)Cn1c(=NC(=O)c2cc(OC)c(OC)c(OC)c2)sc2cc(OC)ccc21`, which Tm shift relative to glycine control is on record?
**A.** 4.34% (inactive)

**Q.** For `C#CCOCCOCCOCCNc1nc(N2CCN(C(=O)Cn3cc(CCO)nn3)CC2)nc(N2CCN(C(=O)Cn3cc(CCCN=C(N)N)nn3)CC2)n1`, which Tm shift relative to glycine control is on record?
**A.** 0% (inactive)

**Q.** Which Tm shift relative to glycine control does the source give for `CCc1ccccc1NC(=O)CN(c1ccc(OC)cc1OC)S(=O)(=O)c1ccccc1[N+](=O)[O-]` here?
**A.** -2.68% (inactive)

**Q.** How did the Tm shift relative to glycine control turn out when `Cc1ccc(S(=O)(=O)NCCc2nnc3ccc(SCc4cccnc4)nn23)cc1` was run?
**A.** -2.44% (inactive)

**Q.** Which Tm shift relative to glycine control does the source give for `O=C(COc1cccc(-n2cnnn2)c1)NCCC1=CCCCC1` here?
**A.** -4.1% (inactive)

**Q.** With `CCCc1ccc(OCCNC(=O)c2ccccc2Br)cc1` as the molecule, how does the Tm shift relative to glycine control read?
**A.** -0.74% (inactive)

**Q.** For `Cc1ccc(NC(=O)Cc2nc(COC(=O)C(C)NS(=O)(=O)c3ccc(C)cc3)cs2)cc1` (centres undefined), which Tm shift relative to glycine control is on record?
**A.** -1.68% (inactive)

**Q.** For `COCCNC(=S)N/N=C/c1c(C)[nH]c2ccccc12`, which Tm shift relative to glycine control is on record?
**A.** -4.38% (inactive)

**Q.** Which Tm shift relative to glycine control does the source give for `Cc1ccc(NC(=S)N2CCN(c3ncccn3)CC2)cc1C` here?
**A.** -1.38% (inactive)
